High-throughput results deposited in PubChem BioAssay by National Center for Advancing Translational Sciences (NCATS).
Hits are enriched below; roughly 21% of the tested compounds scored in any of these assays.
D3 antag: qHTS of D3 Dopamine Receptor Antagonist: qHTS; D(3) dopamine receptor (Homo sapiens), P35462; AID 652054, 2013; D3R cells, DiscoveRx beta-arrestin luminescence, antagonist mode; active compounds read low; 2.5% of 360,000 active; max response, negative = inhibition, %; in the data active = max response below about -50%; inconclusive = no clear call, values can overlap the other calls; also: % is scaled to controls: 0 for no effect and ±100 for the full control effect
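Cells plated overnight at 1500 cells/well, then exposed to library compounds with dopamine controls for 90 minutes at 37 degrees C. DiscoveRx reagent added for 30–60 minutes at room temperature; luminescence read, quantitative HTS format.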
D3 ag: qHTS of D3 Dopamine Receptor Agonist: qHTS | D(3) dopamine receptor (Homo sapiens), P35462 | D3R DiscoveRx beta-arrestin cells, luminescence, 90 min | max activation, % | 0.58% of 410,000 active; in the data active = max activation above about 30%; also: 0% is about no effect
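Agonist mode: compounds and dopamine controls were applied to plated cells for 90 min at 37 degrees C after an overnight attachment at 1500 cells/well. Luminescent read-out followed 30 - 60 minutes at room temperature with DiscoveRx detection reagent.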
DT40 TDP1 no CPT: qHTS for Inhibitors of human tyrosyl-DNA phosphodiesterase 1 (TDP1): qHTS in cells in absence of CPT. DT40 Tdp1-/- hTDP1 cells, no CPT, ATP luminescence, 48 h. Potency, µM (highest dose often 46.2 µM), without a hit: at the top dose activity change, negative = growth inhibition, most hits filed as inhibitors. 15% of 420,000 active; also: potency is read from the fitted curve at half-maximal effect; % is scaled to controls: 0 for no effect and ±100 for the full control effect; nearly all actives have a fitted effect of over 55% in size
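Chicken DT40 Tdp1-/- cells complemented with human TDP1, screened without camptothecin (DMSO vehicle only), 400 cells/well. Compounds pin-transferred, cells incubated at 37 °C for at least 48 hr. Growth read as ATP-dependent luminescence (CellTiter-Glo, 30 min at RT).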
IL-1B inflam inh: qHTS for Inhibitors of Inflammasome Signaling: IL-1-beta AlphaLISA Primary Screen; THP-1 LPS/ATP IL-1B secretion, AlphaLISA, 16 h; active compounds read low; activity change, % at 57.5 µM; 4.7% of 360,000 active; AID 743279, 2014; in the data active = activity change below about -50%; inconclusive = mostly about -30% to -49%; also: % is scaled to controls: 0 for no effect and ±100 for the full control effect
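Secreted IL-1B measured by AlphaLISA bead assay after 16 h compound exposure of THP-1 cells; compounds (final up to 57.5 uM) added 1 h before LPS (250 ng/mL) and ATP (1.25 mM) stimulation; lower signal means less secretion.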
ClpP mod: qHTS Assay for Activators of ClpP. ATP-dependent Clp protease proteolytic subunit (Bacillus subtilis (strain 168)), P80244. purified B. subtilis ClpP, FRET peptide cleavage, 20 min. Potency, µM (highest dose often 57.5 µM), inactives show at the top dose activity change, negative = active. 1.9% of 340,000 active. AID 651965, 2013; active = well fitted falling curve with a large enough effect; inconclusive = small, poorly fitted or top-dose-only effect; inactive = no such curve, though single readings can be large or run the other way; also: potency is read from the fitted curve at half-maximal effect; the source files actives as falling curves though it sought activators and does not explain the sign; nearly all actives have a fitted effect of over 65% in size
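Buffer: 100 mM Tris/HCl pH8, 100 mM KCl, 0.05% low protease BSA, 2.5% glycerol, 0.01% Tween-20. ClpP 10 microg/mL final; 20 min RT; delta FRET normalized to ADEP and DMSO controls.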
TDP1 cell CPT: qHTS for Inhibitors of human tyrosyl-DNA phosphodiesterase 1 (TDP1): qHTS in cells in presence of CPT. chicken DT40 Tdp1-/-;hTDP1 cells + 20 nM CPT, ATP luminescence, 48 h. Potency, µM (doses to about 46.2 µM), for inactives: at the highest dose activity change, negative = growth inhibition, most hits filed as inhibitors. 12% of 420,000 active. AID 686979, 2013; also: potency is read from the fitted curve at half-maximal effect; % is scaled to controls: 0 for no effect and ±100 for the full control effect; nearly all actives have a fitted effect of over 55% in size
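Cell growth measured by CellTiter-Glo luminescence after a minimum 48 h, 37 C compound exposure with 20 nM CPT in Tdp1-knockout DT40 cells stably expressing hTDP1, seeded 400/well; qHTS titration format.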
Starred values were filed as active, the others as inactive; u = inconclusive; x = no result shown; [ ] = dose if it differs, or a comment. Unless noted, calls follow the shape of the dose curve; as a rule, active = well fitted inhibition curve with a large enough effect; inconclusive = small, poorly fitted or top-dose-only effect; inactive = flat fitted curve, though single readings scatter.

SMILES	D3 antag	D3 ag	DT40 TDP1 no CPT	IL-1B inflam inh	ClpP mod	TDP1 cell CPT
COc1ccccc1NC(=O)CSc1nnc2c(n1)[nH]c1ccccc12	x	-13	u	x	2%	u
O=C(CSc1nnc(CNC(=O)C23CC4CC(CC(C4)C2)C3)n1-c1ccc(F)cc1)Nc1ccccc1	6	-2	u	-28	1%	u
Cc1ccc(CN(Cc2ccco2)C(=O)COc2ccc(Cl)cc2Cl)cc1	x	-12	18µM*	x	-4%	u
COc1ccccc1CNC(=O)Cn1c(=O)oc2ccccc21	x	4	-19%	x	-1%	-1%
COc1ccc(-c2cc(C(F)(F)F)nc(SCC(=O)NCc3cccs3)n2)cc1OC	-3	-4	u	-5	25µM*	u
CC(C)(C)c1cc(OC(=O)C2CCCC2)ccc1O	17	1	3.7µM*	u	-5%	5.2µM*
O=C(COc1ccc(Br)cc1CNC1CCCCC1)NCCc1ccccc1	-19	-20	16µM*	-97*	x	18µM*
O=C(NN1CCOCC1)c1cc(-c2ccc(Cl)c(Cl)c2)nc2ccccc12	5	1	1.3µM*	-17	1%	u
Cc1cccc(-n2cnc(C(=O)NNC(=S)Nc3ccc(Cl)cc3)c2)n1	1	-4	12µM*	159	0%	7.3µM*
CC(C)(C)NC(=O)c1cc(NC(=O)c2cccs2)cc(NC(=O)c2cccs2)c1	1	-11	21µM*	-9	x	u
COCC1CCCCN1C(=O)c1ccc2nc(Cc3ccc(OC)c(OC)c3)oc2c1 (stereo not drawn)	31	14	u	77	0%	12µM*
CCC(C)NC(=O)C1c2ccccc2C(=O)N(c2ccc(OC)cc2)C1c1ccc(OC)cc1 (stereo not drawn)	0	1	21µM*	38	1%	u
CC1CCN(S(=O)(=O)c2ccc3c(c2)N(CC(=O)NC(C)c2ccccc2)C(=O)CS3)CC1 (stereo not drawn)	x	-9	u	x	0%	u
CCOC(=O)C1CCN(Cc2cn(C)nc2-c2ccc(Oc3ccccc3)cc2)CC1	0	-5	u	32	x	-15%
O=C(CSc1nccc(=O)[nH]1)NC1CCCC1	10	5	0%	36	x	5%
Cc1ccc2cc3cc(C(=O)NCCCN4CCc5ccccc5C4)oc3nc2c1	-55*	-12	u	-26	8%	u
CCn1cc(C(=O)O)c(=O)c2cc(F)c(N3CCN(C(=S)NC(=O)c4cccc(C)c4)CC3)cc21	10	6	-17%	25	x	-24%
Cc1ccccc1NC(=S)N(CCCN1CCC(C)CC1)Cc1ccco1	u	-26	u	-8	-13%	2%
COc1cccc(-n2cnc(=O)c3cccnc32)c1	-3	-8	-13%	8	x	-9%
COc1ccc2c(c1)C1NC(=S)NC(C)(O2)C1C(=O)Nc1ccc(C)cc1C (stereo not drawn)	-6	-6	u	-56*	-1%	-4%
CCCn1c(O)c(N=NC(=O)CNC(=O)/C=C/c2ccc(OC)cc2)c2ccccc21	-50*	-18	u	4	0%	u
Cc1cccc(C(=O)NCc2nc(-c3cccc(NC(=O)c4ccoc4C)c3)oc2C)n1	x	x	13µM*	x	x	2%[9.04 µM]
CCOC(=O)c1cccc(NC(=O)CSc2nncn2-c2ccccn2)c1	-6	1	-21%	-9	x	7%
Cc1ccc(C(=O)Nc2cc(C(F)(F)F)ccc2N2CCCCC2)cc1[N+](=O)[O-]	31	4	21µM*	-18	1%	18µM*
Cc1cc(F)ccc1Nc1nc2ccc(Cl)cc2n2cnnc12	x	6	-26%	x	0%	10%
SMILES	D3 antag	D3 ag	DT40 TDP1 no CPT	IL-1B inflam inh	ClpP mod	TDP1 cell CPT
CC(C)C[C@H]1CN=C(N(C)C)N1CC1CCCCCC1	1	-8	21µM*	-14	-7%	13µM*
CCOC(=O)c1ccc(NC(=O)c2cc(S(=O)(=O)N3CCOCC3)ccc2O)cc1	8	2	21µM*	32	u	u
CCOc1cc(NS(=O)(=O)c2ccc(Cl)cc2)c(OCC)cc1NC(=O)CC(C)C	9	-25	18µM*	-14	-1%	22µM*
O=C(c1ccc(Br)cc1)N1CCN(Cc2ccccc2)CC1	u	-4	1%	-26	0%	11%
Cc1cc(NC(=O)Nc2cccc3ccccc23)no1	22	1	u	8	-11%	9.2µM*
Cc1cc(C)c(-n2nnnc2SC(C)C)c(C)c1	-19	3	-11%	13	0%	-4%
O=C(CSc1ncc2c(n1)-c1ccccc1N(Cc1ccc(F)cc1)S2(=O)=O)NCCc1ccccc1	x	4	u	x	-24%	u
COc1cccc(C(NC(C)=O)c2nc(-c3ccc(C)c(C)c3)cs2)c1 (stereo not drawn)	-1	6	u	16	1%	u
CC(C)Nc1nc2ccccc2c(=O)[nH]1	12	1	u	24	x	16µM*
CN(CC(=O)Nc1ccccc1Cl)C(=O)COC(=O)Cc1c(F)cccc1Cl	-5	-1	12%	-23	3%	-2%
COc1cc2c(cc1OC)[C@@H]1Cc3ccc(OC)c(OC)c3CN1CC2	-99*	-34	u	30	-1%	3%
COC(=O)c1[nH]c2c(c1C)C(=O)CC(c1cc(OC)ccc1OC)C2 (stereo not drawn)	-17	-1	2.9µM*	41	3%	3.3µM*
S=C(Nc1ccc2nsnc2c1)NC1CCCCC1	-5	4	u	-15	-10%	u
O=C(COC(=O)Cc1ccccc1F)Nc1ccc(F)cc1F	-4	-9	-5%	-1	-3%	-10%
Cc1ccc(CNC(=O)C(C)n2c(=O)cc(C(F)(F)F)c3c(C)nn(C)c32)cc1 (stereo not drawn)	x	6	u	x	4%	26µM*
